The source of these data is PMC12864922, “TDP-43 directly inhibits mRNA accumulation in neurites through modulation of mRNA stability”.

Over roughly 9,900 sequences, “r (bound/input frequency ratio)” has its median near 0.7; the highest 2% begin near 6.5. Many of the other results were omitted from the sample, so the highest values are more common in it than they were.

B1: ENSMUSG00000061578.1481|Ksr2 (ssRNA)
RNA: GGGAGUUCUACAGUCCGACGAUCGCUUCGAUAUCCGCAUGCUAUGAAUGGAUGGGUAGGUGGGUGGAUGCAUAGGCAAGUAGAUGAAUGAAUAUGUGGGUAGAAGGGUGAGUGGGUGGAUGAAUGGAUGGAUAGGUUGGUAGGUUAAUGUAUUCGUGGAUGGGUGAAUGGAUGGAUGGAUAGAUAGAUGGGAAGGUGGAUGGACAGAUGGAUGGAUGGAUAGAUAGAUGGACAGGUGGUUGGUGGAUAAAUGAGUGAAUGAUUAUGUUGAUAGAUAUGUGGGUAGGCUGAAUGGGUGAAUGGACUCUUGCGGUCGCACUAGUGUGGAAUUCUCGGGUGUCAAGG
B2: ENSMUSG00000061578.1478|Ksr2 (ssRNA)
RNA: GGGAGUUCUACAGUCCGACGAUCGCUUCGAUAUCCGCAUGCUAGAUUUGUGAAUGAAUGGAUGAAUGGAUGGGUAGGUGGGUGGAUGCAUAGGCAAGUAGAUGAAUGAAUAUGUGGGUAGAAGGGUGAGUGGGUGGAUGAAUGGAUGGAUAGGUUGGUAGGUUAAUGUAUUCGUGGAUGGGUGAAUGGAUGGAUGGAUAGAUAGAUGGGAAGGUGGAUGGACAGAUGGAUGGAUGGAUAGAUAGAUGGACAGGUGGUUGGUGGAUAAAUGAGUGAAUGAUUAUGUUGAUAGAUAUGUGGGUAGCUCUUGCGGUCGCACUAGUGUGGAAUUCUCGGGUGUCAAGG
B3: ENSMUSG00000061578.1479|Ksr2 (ssRNA)
RNA: GGGAGUUCUACAGUCCGACGAUCGCUUCGAUAUCCGCAUGCUAUGAAUGAAUGGAUGAAUGGAUGGGUAGGUGGGUGGAUGCAUAGGCAAGUAGAUGAAUGAAUAUGUGGGUAGAAGGGUGAGUGGGUGGAUGAAUGGAUGGAUAGGUUGGUAGGUUAAUGUAUUCGUGGAUGGGUGAAUGGAUGGAUGGAUAGAUAGAUGGGAAGGUGGAUGGACAGAUGGAUGGAUGGAUAGAUAGAUGGACAGGUGGUUGGUGGAUAAAUGAGUGAAUGAUUAUGUUGAUAGAUAUGUGGGUAGGCUGAACUCUUGCGGUCGCACUAGUGUGGAAUUCUCGGGUGUCAAGG
B4: ENSMUSG00000061578.1480|Ksr2 (ssRNA)
RNA: GGGAGUUCUACAGUCCGACGAUCGCUUCGAUAUCCGCAUGCUAAAUGGAUGAAUGGAUGGGUAGGUGGGUGGAUGCAUAGGCAAGUAGAUGAAUGAAUAUGUGGGUAGAAGGGUGAGUGGGUGGAUGAAUGGAUGGAUAGGUUGGUAGGUUAAUGUAUUCGUGGAUGGGUGAAUGGAUGGAUGGAUAGAUAGAUGGGAAGGUGGAUGGACAGAUGGAUGGAUGGAUAGAUAGAUGGACAGGUGGUUGGUGGAUAAAUGAGUGAAUGAUUAUGUUGAUAGAUAUGUGGGUAGGCUGAAUGGGUGCUCUUGCGGUCGCACUAGUGUGGAAUUCUCGGGUGUCAAGG
B5: ENSMUSG00000061578.1482|Ksr2 (ssRNA)
RNA: GGGAGUUCUACAGUCCGACGAUCGCUUCGAUAUCCGCAUGCUAGAUGGGUAGGUGGGUGGAUGCAUAGGCAAGUAGAUGAAUGAAUAUGUGGGUAGAAGGGUGAGUGGGUGGAUGAAUGGAUGGAUAGGUUGGUAGGUUAAUGUAUUCGUGGAUGGGUGAAUGGAUGGAUGGAUAGAUAGAUGGGAAGGUGGAUGGACAGAUGGAUGGAUGGAUAGAUAGAUGGACAGGUGGUUGGUGGAUAAAUGAGUGAAUGAUUAUGUUGAUAGAUAUGUGGGUAGGCUGAAUGGGUGAAUGGAUAGAUCCUCUUGCGGUCGCACUAGUGUGGAAUUCUCGGGUGUCAAGG
B6: ENSMUSG00000061578.1485|Ksr2 (ssRNA)
RNA: GGGAGUUCUACAGUCCGACGAUCGCUUCGAUAUCCGCAUGCUAUGCAUAGGCAAGUAGAUGAAUGAAUAUGUGGGUAGAAGGGUGAGUGGGUGGAUGAAUGGAUGGAUAGGUUGGUAGGUUAAUGUAUUCGUGGAUGGGUGAAUGGAUGGAUGGAUAGAUAGAUGGGAAGGUGGAUGGACAGAUGGAUGGAUGGAUAGAUAGAUGGACAGGUGGUUGGUGGAUAAAUGAGUGAAUGAUUAUGUUGAUAGAUAUGUGGGUAGGCUGAAUGGGUGAAUGGAUAGAUCGAUGACUGGAUGGAGGGUCUCUUGCGGUCGCACUAGUGUGGAAUUCUCGGGUGUCAAGG
B7: ENSMUSG00000061578.1486|Ksr2 (ssRNA)
RNA: GGGAGUUCUACAGUCCGACGAUCGCUUCGAUAUCCGCAUGCUAGGCAAGUAGAUGAAUGAAUAUGUGGGUAGAAGGGUGAGUGGGUGGAUGAAUGGAUGGAUAGGUUGGUAGGUUAAUGUAUUCGUGGAUGGGUGAAUGGAUGGAUGGAUAGAUAGAUGGGAAGGUGGAUGGACAGAUGGAUGGAUGGAUAGAUAGAUGGACAGGUGGUUGGUGGAUAAAUGAGUGAAUGAUUAUGUUGAUAGAUAUGUGGGUAGGCUGAAUGGGUGAAUGGAUAGAUCGAUGACUGGAUGGAGGGUGGGUGACUCUUGCGGUCGCACUAGUGUGGAAUUCUCGGGUGUCAAGG
B8: ENSMUSG00000061578.1483|Ksr2 (ssRNA)
RNA: GGGAGUUCUACAGUCCGACGAUCGCUUCGAUAUCCGCAUGCUAUAGGUGGGUGGAUGCAUAGGCAAGUAGAUGAAUGAAUAUGUGGGUAGAAGGGUGAGUGGGUGGAUGAAUGGAUGGAUAGGUUGGUAGGUUAAUGUAUUCGUGGAUGGGUGAAUGGAUGGAUGGAUAGAUAGAUGGGAAGGUGGAUGGACAGAUGGAUGGAUGGAUAGAUAGAUGGACAGGUGGUUGGUGGAUAAAUGAGUGAAUGAUUAUGUUGAUAGAUAUGUGGGUAGGCUGAAUGGGUGAAUGGAUAGAUCGAUGACCUCUUGCGGUCGCACUAGUGUGGAAUUCUCGGGUGUCAAGG
B9: ENSMUSG00000061578.1484|Ksr2 (ssRNA)
RNA: GGGAGUUCUACAGUCCGACGAUCGCUUCGAUAUCCGCAUGCUAGGUGGAUGCAUAGGCAAGUAGAUGAAUGAAUAUGUGGGUAGAAGGGUGAGUGGGUGGAUGAAUGGAUGGAUAGGUUGGUAGGUUAAUGUAUUCGUGGAUGGGUGAAUGGAUGGAUGGAUAGAUAGAUGGGAAGGUGGAUGGACAGAUGGAUGGAUGGAUAGAUAGAUGGACAGGUGGUUGGUGGAUAAAUGAGUGAAUGAUUAUGUUGAUAGAUAUGUGGGUAGGCUGAAUGGGUGAAUGGAUAGAUCGAUGACUGGAUGCUCUUGCGGUCGCACUAGUGUGGAAUUCUCGGGUGUCAAGG
B10: ENSMUSG00000028439.39|Fam219a|34:40 (ssRNA)
RNA: GGGAGUUCUACAGUCCGACGAUCGCUUCGAUAUCCGCAUGCUACAUUGCUUCCUCCUAUGGUAGGACGUGUACCUCACACACAUCAAGGAGCCGGAGAAACCAAAACCGGGUCUGUCUCCAGCCCCGGGGCUGAGGAGGGGUGGGCACUGUUUGUUCGGUUACUUGGGGGGAACCACACCCAAGCACCCUGCCACCUCUCCUAUAGCUGCAGUCAGGGGGGCAGCACUGAAGGCCAGGAGGCCAAAUGUAAGCGUUGGGUGAAGGGAUCACAGGGCCGGAAGGUUGGCCCCAGCCAGUGAAGCCUCUUGCGGUCGCACUAGUGUGGAAUUCUCGGGUGUCAAGG
B11: ENSMUSG00000043670.69|Diras1|133:138 (ssRNA)
RNA: GGGAGUUCUACAGUCCGACGAUCGCUUCGAUAUCCGCAUGCUACCAUUCUAUCUGCACCCCACAACCACACACUGGAGGUUUGAUCCCUGUGGAUCUGAAAACAGGGACCUGGCUAAGGAACUGCUCAUCCCAGUCAGGCCCAGAGAGGUUACCUUGCCUCUCCAUCUCUGUCCCACACACCCCAGCCAUGCCCACUGUCCCUGUCCCUCACAUUCUAUCACUGUGACCUCUGGGGAGUGCCCAUUGACCUCAUCUUCCUUCACUAAUAUCUUAUUUCUUUCACCUGAUCCUGUCCUUUCCCCCUCUUGCGGUCGCACUAGUGUGGAAUUCUCGGGUGUCAAGG
B12: ENSMUSG00000028439.112|Fam219a (ssRNA)
RNA: GGGAGUUCUACAGUCCGACGAUCGCUUCGAUAUCCGCAUGCUACAAAGGGAUACUGUCUCUCCAUUAGAUAACUCCUUCCACUGUCUCCCUCCCCCGCUUUCUUACUUUCUGAGGGUUGGGAAGGUAAGAUGGGCCUUAGAGAGAAGCCAGGUUUGGGGAUGGUAUGACCUGUUCUCACCGGUCUCUAACCAGUGCAUCUGUCUCUCUGCCUCAUCCCCACACCGCCCUGCCACCCCCAGUCUUCUGUCUAUUGGUUCCAGGCUGGAAGCAAGAGAUAAGGCUGGCCUCCUGUGCCCCAUUGCCUCUUGCGGUCGCACUAGUGUGGAAUUCUCGGGUGUCAAGG
B13: ENSMUSG00000032194.3|Kank2 (ssRNA)
RNA: GGGAGUUCUACAGUCCGACGAUCGCUUCGAUAUCCGCAUGCUAUCAGACUACGAGAGUCCGGCUUCGUCUUCAGCCGAGGAGUGAAUACAGGGAGGAGCCAGUGAGUCCCCCAGGACCCACCAGCCACAAGCCACGCAUCAAACCGUCCCUCCUCCAUCCCUCUGUCCCAUUCUGCCUCGGCAUUCCUCAGCCCCUGAACUUCCCUGAGGGAGCCCUGACAUCUACCAGGCUCAAGCUCCUGGAAGCCUUUCCCAGCACCCUGGGUUCAAAGCCAGAAAGCCAAGCUACAUUCUCCUCCCAGUCUCUUGCGGUCGCACUAGUGUGGAAUUCUCGGGUGUCAAGG

In the experiment the target is TDP-43 (Homo sapiens, UniProt Q13148 1-414). Put plainly: RNA Bind-n-Seq with designed 260-mer pool; 25 mM Tris-HCl, 150 mM KCl, 3 mM MgCl2, BSA (printed 500 mg/mL), 20 units/mL SUPERase IN; pH not stated; 500 nM RNA pool, 1 h, 4 C; TDP-43 5, 50, 500 nM; high values mean tight binding. The conditions noted are these: protein: recombinant; tags: SBP (GST cleaved off with PreScission; pGEX-GST-SBP). Summed up: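 The incubation lasted 1 h at 4 °C and used 500 nM of an in vitro-transcribed 260-nt 3′ UTR oligo pool with recombinant SBP-tagged TDP-43 at 5, 50 or 500 nM immobilized on streptavidin beads. It took place in 25 mM Tris-HCl, 150 mM KCl, 3 mM MgCl2, BSA and SUPERase IN. Bound RNA was washed, eluted with biotin, converted to cDNA, PCR-amplified and sequenced to give R, each oligo's normalized abundance in the bound sample divided by that in input. Two independent protein batches provided the duplicates.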
Chain of TDP-43 (Q13148 whole entry): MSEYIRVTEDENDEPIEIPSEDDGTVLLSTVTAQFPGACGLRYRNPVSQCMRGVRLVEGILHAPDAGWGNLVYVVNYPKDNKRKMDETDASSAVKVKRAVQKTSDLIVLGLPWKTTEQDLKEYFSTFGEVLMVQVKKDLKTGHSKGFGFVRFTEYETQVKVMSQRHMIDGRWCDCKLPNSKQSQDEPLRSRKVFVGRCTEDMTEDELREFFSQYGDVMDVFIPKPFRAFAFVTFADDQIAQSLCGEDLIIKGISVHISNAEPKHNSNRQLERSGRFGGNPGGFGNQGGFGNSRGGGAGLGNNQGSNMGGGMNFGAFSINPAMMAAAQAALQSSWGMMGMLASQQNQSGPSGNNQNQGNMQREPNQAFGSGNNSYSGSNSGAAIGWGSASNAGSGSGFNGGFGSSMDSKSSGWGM
With B1, the binding signal is 5.98 R (bound/input frequency ratio).

As to B2, the binding signal was 4.77 R (bound/input frequency ratio).

Regarding B3, the binding signal was 5.48 R (bound/input frequency ratio).

For the molecule B4, the binding signal is 7.65 R (bound/input frequency ratio).

With B5, the binding signal is 7 R (bound/input frequency ratio).

With B6, the binding signal is 5.62 R (bound/input frequency ratio).

For B7, the binding signal is 5.39 R (bound/input frequency ratio).

Consider B8, for which the binding signal is 4.53 R (bound/input frequency ratio).

Turning to B9, the binding signal was 6.89 R (bound/input frequency ratio).

Turning to B10, the binding signal was 1.29 R (bound/input frequency ratio).

In the case of B11, the binding signal is 2.03 R (bound/input frequency ratio).

As for B12, the binding signal is 0.71 R (bound/input frequency ratio).

On to B13, for which the binding signal was 1.4 R (bound/input frequency ratio).
